Data from PMC7862700, “An all-to-all approach to the identification of sequence-specific readers for epigenetic DNA modifications on cytosine”.

What was measured:
Assay in all cases: DAPPL (digital affinity profiling via proximity ligation, sequencing); 10 mM Tris-HCl pH 7.5, 50 mM NaCl, 1 mM DTT, 4% glycerol, room temperature, 30 min; GST-TFs on glutathione beads, 16-mer random dsDNA library, 0.1% formaldehyde crosslink after washing; high values mean tight binding
Conditions in all cases: protein: recombinant; tags: N-terminal GST; dsDNA, one strand shown
FLI1 = target: T1, FLI1 (Homo sapiens, UniProt Q01543 1-452)
T1 sequence: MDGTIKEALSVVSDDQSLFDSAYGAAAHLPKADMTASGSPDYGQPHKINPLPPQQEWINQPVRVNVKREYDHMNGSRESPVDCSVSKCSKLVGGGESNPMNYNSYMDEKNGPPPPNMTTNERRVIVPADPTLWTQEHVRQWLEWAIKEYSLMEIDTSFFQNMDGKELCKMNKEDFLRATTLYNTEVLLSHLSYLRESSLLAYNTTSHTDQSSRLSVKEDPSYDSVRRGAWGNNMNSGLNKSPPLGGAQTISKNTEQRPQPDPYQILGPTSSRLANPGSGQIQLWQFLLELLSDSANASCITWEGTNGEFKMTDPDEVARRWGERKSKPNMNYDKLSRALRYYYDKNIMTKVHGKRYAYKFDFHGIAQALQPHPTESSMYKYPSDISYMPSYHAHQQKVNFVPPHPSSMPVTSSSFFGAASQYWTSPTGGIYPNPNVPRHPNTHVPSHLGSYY
In short: (§1)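 Binding signal is each hexamer's read frequency for a factor divided by its frequency in the tag-only sample. The factors were GST-fused human transcription factors from yeast, captured on glutathione beads, DNA-barcoded and pooled with that sample. Pools were incubated with 200 nmole of a random double-stranded 16-mer DNA library in Tris/NaCl/DTT/glycerol buffer at room temperature for 30 min, then washed, crosslinked with 0.1% formaldehyde, proximity-ligated with BsaI/T4 ligase (1 h, 37 °C), PCR-amplified and sequenced on an Illumina NextSeq500.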

ELK1 = target: T2, ELK1 (Homo sapiens, UniProt P19419 1-428)
T2 sequence: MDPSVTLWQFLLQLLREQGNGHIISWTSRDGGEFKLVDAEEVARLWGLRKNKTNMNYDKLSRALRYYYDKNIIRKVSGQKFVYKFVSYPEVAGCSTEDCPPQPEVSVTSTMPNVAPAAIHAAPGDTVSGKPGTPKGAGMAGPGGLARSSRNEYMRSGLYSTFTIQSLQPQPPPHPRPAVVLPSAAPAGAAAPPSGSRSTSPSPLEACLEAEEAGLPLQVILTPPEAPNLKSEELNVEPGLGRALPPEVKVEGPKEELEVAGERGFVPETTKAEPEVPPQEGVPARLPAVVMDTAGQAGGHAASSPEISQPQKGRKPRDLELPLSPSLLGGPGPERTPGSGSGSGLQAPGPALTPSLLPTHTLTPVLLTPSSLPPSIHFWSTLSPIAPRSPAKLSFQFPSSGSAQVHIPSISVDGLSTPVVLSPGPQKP
In short: as §1

ERG = target: T3, ERG (Homo sapiens, UniProt P11308 1-479)
T3 sequence: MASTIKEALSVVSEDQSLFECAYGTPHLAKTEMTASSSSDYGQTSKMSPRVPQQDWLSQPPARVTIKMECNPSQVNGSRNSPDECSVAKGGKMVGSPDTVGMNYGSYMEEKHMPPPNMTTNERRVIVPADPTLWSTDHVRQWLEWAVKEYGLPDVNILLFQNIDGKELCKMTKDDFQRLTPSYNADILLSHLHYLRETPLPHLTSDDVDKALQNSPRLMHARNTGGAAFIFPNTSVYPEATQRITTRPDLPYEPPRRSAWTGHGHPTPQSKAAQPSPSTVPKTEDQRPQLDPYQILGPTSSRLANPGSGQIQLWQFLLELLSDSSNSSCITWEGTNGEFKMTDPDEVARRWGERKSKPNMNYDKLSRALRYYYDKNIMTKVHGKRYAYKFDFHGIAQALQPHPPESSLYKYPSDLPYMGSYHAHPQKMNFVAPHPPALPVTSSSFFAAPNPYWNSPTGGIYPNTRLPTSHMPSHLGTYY
In short: as §1

ELF1 = ELF1 (Homo sapiens, UniProt P32519 1-619)
In short: as §1

EHF = target: T4, EHF (Homo sapiens, UniProt Q9NZC4 1-300)
T4 sequence: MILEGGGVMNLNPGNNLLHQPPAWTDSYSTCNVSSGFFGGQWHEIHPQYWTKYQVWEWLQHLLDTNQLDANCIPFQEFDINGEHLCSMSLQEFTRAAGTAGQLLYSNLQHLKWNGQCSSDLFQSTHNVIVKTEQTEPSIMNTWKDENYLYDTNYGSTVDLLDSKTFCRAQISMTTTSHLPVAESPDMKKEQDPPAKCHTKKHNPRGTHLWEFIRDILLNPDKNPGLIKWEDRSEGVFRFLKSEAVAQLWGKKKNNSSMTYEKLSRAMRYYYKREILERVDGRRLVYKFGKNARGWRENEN
In short: as §1

SPI1 = SPI1 (Homo sapiens, UniProt P17947 1-270)
In short: as §1

SPIB = SPIB (Homo sapiens, UniProt Q01892 1-262)
In short: as §1

ETV5 = ETV5 (Homo sapiens, UniProt P41161 1-510)
In short: as §1

ELF4 = ELF4 (Homo sapiens, UniProt Q99607 1-663)
In short: as §1

ETV2 = target: T5, ETV2 (Homo sapiens, UniProt O00321 1-342)
T5 sequence: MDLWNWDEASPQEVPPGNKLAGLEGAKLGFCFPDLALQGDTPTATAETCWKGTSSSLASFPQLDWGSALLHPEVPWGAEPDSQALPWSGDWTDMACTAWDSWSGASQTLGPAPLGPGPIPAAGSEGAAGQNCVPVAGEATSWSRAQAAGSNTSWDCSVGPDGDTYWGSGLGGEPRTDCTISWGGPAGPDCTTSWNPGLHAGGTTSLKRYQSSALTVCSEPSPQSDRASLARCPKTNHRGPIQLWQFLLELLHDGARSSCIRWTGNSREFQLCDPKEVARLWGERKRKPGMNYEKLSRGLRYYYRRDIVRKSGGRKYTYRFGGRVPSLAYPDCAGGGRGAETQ
In short: as §1

ETV1 = ETV1 (Homo sapiens, UniProt P50549 1-477)
In short: as §1

ERF = target: T6, ERF (Homo sapiens, UniProt P50548 1-548)
T6 sequence: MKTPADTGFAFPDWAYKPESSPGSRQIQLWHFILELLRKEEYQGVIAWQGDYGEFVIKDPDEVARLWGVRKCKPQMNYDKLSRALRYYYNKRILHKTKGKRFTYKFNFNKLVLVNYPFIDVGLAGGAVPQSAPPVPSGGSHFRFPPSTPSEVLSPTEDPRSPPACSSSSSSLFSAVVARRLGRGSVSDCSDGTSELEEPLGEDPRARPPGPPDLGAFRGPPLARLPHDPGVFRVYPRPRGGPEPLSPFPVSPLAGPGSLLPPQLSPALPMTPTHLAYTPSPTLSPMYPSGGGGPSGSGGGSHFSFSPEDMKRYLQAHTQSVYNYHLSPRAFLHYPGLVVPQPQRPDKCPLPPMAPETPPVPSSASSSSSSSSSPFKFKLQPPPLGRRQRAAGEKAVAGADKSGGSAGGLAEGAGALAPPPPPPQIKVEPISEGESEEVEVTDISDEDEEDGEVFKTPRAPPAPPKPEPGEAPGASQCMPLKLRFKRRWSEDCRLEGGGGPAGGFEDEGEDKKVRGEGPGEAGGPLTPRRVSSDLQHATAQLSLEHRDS
In short: as §1

ETV3L = target: T7, ETV3L (Homo sapiens, UniProt Q6ZN32 1-361)
T7 sequence: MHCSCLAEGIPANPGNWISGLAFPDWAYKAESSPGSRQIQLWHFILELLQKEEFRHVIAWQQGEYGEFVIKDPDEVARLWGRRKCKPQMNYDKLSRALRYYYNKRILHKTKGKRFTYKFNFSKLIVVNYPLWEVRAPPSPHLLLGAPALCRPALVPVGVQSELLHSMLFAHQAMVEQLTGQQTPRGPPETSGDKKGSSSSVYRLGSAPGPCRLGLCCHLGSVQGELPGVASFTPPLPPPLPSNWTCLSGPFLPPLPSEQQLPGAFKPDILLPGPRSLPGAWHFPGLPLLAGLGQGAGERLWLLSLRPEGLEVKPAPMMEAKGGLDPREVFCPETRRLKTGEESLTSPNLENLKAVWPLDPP
In short: as §1

ETS2 = target: T8, ETS2 (Homo sapiens, UniProt P15036 1-469)
T8 sequence: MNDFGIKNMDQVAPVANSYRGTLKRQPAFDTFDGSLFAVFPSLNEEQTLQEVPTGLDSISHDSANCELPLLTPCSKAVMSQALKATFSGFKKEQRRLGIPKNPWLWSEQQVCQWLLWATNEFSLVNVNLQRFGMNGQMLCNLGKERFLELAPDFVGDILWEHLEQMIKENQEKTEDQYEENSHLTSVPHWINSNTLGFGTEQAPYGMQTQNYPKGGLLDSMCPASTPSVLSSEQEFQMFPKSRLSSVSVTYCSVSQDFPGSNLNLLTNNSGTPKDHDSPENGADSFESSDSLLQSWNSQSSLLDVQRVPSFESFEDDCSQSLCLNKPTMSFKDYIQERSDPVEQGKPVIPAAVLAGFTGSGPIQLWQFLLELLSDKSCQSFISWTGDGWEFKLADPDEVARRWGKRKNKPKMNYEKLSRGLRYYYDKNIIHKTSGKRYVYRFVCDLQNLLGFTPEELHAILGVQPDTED
In short: as §1

ETV7 = target: T9, ETV7 (Homo sapiens, UniProt Q9Y603 1-341)
T9 sequence: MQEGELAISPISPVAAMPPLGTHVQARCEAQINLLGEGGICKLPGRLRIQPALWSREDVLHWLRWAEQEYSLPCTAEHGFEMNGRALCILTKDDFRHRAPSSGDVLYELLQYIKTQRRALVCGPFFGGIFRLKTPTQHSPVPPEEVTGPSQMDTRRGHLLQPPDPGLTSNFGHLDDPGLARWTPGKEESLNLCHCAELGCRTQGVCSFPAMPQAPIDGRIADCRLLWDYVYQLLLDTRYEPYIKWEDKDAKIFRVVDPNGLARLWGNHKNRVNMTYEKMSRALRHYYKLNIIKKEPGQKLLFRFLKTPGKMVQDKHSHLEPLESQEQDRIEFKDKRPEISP
In short: as §1

ETV3 = target: T10, ETV3 (Homo sapiens, UniProt P41162-2 1-143)
T10 sequence: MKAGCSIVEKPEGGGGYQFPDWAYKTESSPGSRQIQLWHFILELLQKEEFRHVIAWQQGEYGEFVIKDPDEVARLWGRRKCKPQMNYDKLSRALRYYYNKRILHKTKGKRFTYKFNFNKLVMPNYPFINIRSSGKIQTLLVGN
In short: as §1

ETV6 = ETV6 (Homo sapiens, UniProt P41212 1-452)
In short: as §1

GABPA = target: T11, GABPA (Homo sapiens, UniProt Q06546 1-454)
T11 sequence: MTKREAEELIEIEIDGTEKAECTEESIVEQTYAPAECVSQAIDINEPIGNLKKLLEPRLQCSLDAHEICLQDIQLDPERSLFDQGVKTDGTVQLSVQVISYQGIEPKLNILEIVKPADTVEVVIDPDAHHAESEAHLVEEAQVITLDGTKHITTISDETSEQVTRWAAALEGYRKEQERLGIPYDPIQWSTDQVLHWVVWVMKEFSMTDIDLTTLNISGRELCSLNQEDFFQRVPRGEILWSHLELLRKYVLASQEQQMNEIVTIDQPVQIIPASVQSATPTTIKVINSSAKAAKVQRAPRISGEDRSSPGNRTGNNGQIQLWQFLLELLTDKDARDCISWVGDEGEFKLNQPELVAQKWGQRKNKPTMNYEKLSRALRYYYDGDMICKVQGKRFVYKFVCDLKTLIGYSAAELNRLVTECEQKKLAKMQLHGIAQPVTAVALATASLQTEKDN
In short: as §1

FEV = target: T12, FEV (Homo sapiens, UniProt Q99581 1-238)
T12 sequence: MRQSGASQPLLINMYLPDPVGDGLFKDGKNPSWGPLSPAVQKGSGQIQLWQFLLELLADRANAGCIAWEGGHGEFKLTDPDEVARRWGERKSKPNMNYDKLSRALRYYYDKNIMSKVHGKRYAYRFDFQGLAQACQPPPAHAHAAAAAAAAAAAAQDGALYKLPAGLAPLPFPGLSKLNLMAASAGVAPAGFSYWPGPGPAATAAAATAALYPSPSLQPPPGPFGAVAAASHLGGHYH
In short: as §1

Sequence of ETV6 (P41212 whole entry): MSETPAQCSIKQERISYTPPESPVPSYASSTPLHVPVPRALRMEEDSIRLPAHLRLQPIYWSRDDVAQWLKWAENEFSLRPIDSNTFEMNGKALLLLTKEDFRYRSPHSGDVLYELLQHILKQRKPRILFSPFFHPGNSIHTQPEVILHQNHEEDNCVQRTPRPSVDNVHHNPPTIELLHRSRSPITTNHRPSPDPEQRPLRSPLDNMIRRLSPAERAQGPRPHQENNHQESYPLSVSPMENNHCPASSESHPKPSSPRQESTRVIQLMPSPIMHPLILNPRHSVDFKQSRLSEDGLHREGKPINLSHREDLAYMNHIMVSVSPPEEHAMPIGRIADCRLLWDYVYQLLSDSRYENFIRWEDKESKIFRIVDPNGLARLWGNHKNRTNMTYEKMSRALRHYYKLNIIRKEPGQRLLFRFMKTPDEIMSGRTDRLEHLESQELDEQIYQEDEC
Sequence of ELF4 (Q99607 whole entry): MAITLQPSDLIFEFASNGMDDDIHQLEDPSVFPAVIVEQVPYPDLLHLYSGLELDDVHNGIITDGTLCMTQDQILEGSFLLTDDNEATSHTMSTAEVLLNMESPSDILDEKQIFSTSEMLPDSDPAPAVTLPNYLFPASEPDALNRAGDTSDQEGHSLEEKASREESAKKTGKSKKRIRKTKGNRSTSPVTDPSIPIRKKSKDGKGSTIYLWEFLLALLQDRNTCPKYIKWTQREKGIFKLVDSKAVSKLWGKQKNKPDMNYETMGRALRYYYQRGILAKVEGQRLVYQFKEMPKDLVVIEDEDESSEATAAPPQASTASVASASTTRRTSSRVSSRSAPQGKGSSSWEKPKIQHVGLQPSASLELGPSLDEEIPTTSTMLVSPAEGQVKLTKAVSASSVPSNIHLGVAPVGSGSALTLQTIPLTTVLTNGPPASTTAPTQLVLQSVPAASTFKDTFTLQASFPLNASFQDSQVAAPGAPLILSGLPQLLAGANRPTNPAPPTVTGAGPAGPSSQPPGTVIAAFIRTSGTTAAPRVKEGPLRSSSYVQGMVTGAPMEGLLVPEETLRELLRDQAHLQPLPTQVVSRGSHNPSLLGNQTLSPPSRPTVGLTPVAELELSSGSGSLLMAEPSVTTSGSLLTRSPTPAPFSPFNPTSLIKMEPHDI
Sequence of ETV1 (P50549 whole entry): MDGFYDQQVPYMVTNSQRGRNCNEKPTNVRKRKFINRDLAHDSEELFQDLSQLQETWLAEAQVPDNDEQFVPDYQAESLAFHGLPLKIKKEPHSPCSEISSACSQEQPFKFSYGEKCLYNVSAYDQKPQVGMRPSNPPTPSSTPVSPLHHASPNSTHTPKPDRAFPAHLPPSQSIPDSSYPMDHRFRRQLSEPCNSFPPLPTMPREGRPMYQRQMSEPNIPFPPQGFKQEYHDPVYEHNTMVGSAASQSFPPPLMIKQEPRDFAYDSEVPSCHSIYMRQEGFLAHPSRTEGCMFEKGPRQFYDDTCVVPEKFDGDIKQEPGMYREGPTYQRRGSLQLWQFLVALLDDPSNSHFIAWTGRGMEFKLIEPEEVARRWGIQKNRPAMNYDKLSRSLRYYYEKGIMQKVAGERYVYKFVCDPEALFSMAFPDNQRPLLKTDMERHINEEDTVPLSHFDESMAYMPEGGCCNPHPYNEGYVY
Sequence of ETV5 (P41161 whole entry): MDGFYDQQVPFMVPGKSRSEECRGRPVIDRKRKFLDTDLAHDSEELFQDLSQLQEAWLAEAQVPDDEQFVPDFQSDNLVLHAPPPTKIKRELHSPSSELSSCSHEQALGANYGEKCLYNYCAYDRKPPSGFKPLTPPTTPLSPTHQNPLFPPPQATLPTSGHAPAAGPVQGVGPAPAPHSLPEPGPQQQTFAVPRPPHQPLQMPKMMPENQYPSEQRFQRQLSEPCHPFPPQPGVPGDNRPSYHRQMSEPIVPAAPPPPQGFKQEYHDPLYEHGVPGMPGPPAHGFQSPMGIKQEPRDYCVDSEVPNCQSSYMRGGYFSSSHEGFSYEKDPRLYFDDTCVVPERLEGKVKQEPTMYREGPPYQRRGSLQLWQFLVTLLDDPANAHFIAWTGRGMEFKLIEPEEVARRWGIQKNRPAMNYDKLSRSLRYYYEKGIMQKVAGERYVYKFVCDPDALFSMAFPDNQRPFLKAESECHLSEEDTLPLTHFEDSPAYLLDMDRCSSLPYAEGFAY
Sequence of SPIB (Q01892 whole entry): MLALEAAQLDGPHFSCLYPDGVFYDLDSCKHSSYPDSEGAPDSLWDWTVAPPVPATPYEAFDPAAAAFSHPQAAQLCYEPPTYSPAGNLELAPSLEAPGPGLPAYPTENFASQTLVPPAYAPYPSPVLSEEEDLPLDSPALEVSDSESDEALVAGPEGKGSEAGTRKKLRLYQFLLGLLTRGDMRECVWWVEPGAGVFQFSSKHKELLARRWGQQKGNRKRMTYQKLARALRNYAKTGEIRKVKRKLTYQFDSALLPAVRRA
Sequence of ELF1 (P32519 whole entry): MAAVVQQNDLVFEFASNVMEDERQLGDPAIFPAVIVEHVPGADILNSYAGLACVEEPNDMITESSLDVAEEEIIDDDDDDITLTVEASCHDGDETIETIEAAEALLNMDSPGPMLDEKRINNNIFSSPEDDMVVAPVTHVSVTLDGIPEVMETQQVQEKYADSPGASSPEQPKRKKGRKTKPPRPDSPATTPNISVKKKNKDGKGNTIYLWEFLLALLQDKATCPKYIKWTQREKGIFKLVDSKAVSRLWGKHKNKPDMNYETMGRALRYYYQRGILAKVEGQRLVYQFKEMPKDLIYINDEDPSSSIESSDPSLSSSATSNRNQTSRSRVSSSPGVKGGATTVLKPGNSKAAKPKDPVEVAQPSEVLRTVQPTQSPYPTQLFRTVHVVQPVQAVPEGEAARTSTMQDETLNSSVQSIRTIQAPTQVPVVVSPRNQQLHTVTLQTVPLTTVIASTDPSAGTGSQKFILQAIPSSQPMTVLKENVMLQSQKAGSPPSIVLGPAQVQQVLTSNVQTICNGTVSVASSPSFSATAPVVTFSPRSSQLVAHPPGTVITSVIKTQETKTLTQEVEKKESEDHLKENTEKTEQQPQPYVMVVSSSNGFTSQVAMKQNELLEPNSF

Row | Sequence | binding signal (FLI1) | binding signal (ELK1) | binding signal (ERG) | binding signal (ELF1) | binding signal (EHF) | binding signal (SPI1) | binding signal (SPIB) | binding signal (ETV5) | binding signal (ELF4) | binding signal (ETV2) | binding signal (ETV1) | binding signal (ERF) | binding signal (ETV3L) | binding signal (ETS2) | binding signal (ETV7) | binding signal (ETV3) | binding signal (ETV6) | binding signal (GABPA) | binding signal (FEV)
1 | CATGTT | 1.05 fold enrichment (6-mer frequency, TF over GST control) | 1.07 fold enrichment (6-mer frequency, TF over GST control) | 1.04 fold enrichment (6-mer frequency, TF over GST control) | 1.06 fold enrichment (6-mer frequency, TF over GST control) | 1.03 fold enrichment (6-mer frequency, TF over GST control) | 1.04 fold enrichment (6-mer frequency, TF over GST control) | 1.03 fold enrichment (6-mer frequency, TF over GST control) | 1.03 fold enrichment (6-mer frequency, TF over GST control) | 1.05 fold enrichment (6-mer frequency, TF over GST control) | 1.11 fold enrichment (6-mer frequency, TF over GST control) | 1.15 fold enrichment (6-mer frequency, TF over GST control) | 1.05 fold enrichment (6-mer frequency, TF over GST control) | 1.06 fold enrichment (6-mer frequency, TF over GST control) | 1.01 fold enrichment (6-mer frequency, TF over GST control) | 1.1 fold enrichment (6-mer frequency, TF over GST control) | 1.12 fold enrichment (6-mer frequency, TF over GST control) | 1.1 fold enrichment (6-mer frequency, TF over GST control) |  | 
2 | CATACA | 1.11 fold enrichment (6-mer frequency, TF over GST control) | 1.04 fold enrichment (6-mer frequency, TF over GST control) | 1.07 fold enrichment (6-mer frequency, TF over GST control) | 1.06 fold enrichment (6-mer frequency, TF over GST control) | 1.03 fold enrichment (6-mer frequency, TF over GST control) | 1.05 fold enrichment (6-mer frequency, TF over GST control) | 1.08 fold enrichment (6-mer frequency, TF over GST control) | 1.05 fold enrichment (6-mer frequency, TF over GST control) | 1.15 fold enrichment (6-mer frequency, TF over GST control) | 1.1 fold enrichment (6-mer frequency, TF over GST control) | 1.02 fold enrichment (6-mer frequency, TF over GST control) | 1.15 fold enrichment (6-mer frequency, TF over GST control) |  | 1.06 fold enrichment (6-mer frequency, TF over GST control) | 1.1 fold enrichment (6-mer frequency, TF over GST control) |  | 1.01 fold enrichment (6-mer frequency, TF over GST control) | 1.08 fold enrichment (6-mer frequency, TF over GST control) | 1.07 fold enrichment (6-mer frequency, TF over GST control)
